A short description of test [1]: NCI Yeast Anticancer Drug Screen. Data for the rad50 strain (AID 155).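 Further: 0% = growth of vehicle-only cultures of the same strain.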 The following applies: S. cerevisiae rad50 strain growth inhibition, active compounds read high. The method in brief:
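Growth of the mutant yeast was measured after compound exposure and referenced to vehicle-treated cultures.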

Test [2] is described as follows: NCI Yeast Anticancer Drug Screen. Data for the mec2-1 strain (AID 157). To be noted: S. cerevisiae mec2-1 strain, active compounds read high. The method in brief:
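Vehicle-treated cultures served as reference for growth inhibition of compound-exposed mec2-1 yeast.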

Test [3] in a line: NCI Yeast Anticancer Drug Screen. Data for the sgs1 mgt1 strain (AID 161).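 Further: 0% = growth of cultures given vehicle only.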 To be noted: S. cerevisiae sgs1 mgt1 strain, active compounds read high. The method in brief: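 Read-out: growth inhibition vs vehicle controls. Cells: mutant yeast strain deficient in DNA damage repair.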
The nature of test [4]: NCI Yeast Anticancer Drug Screen. Data for the cln2 rad14 strain (AID 165).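 Further: 0% = growth equal to vehicle treated cultures.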 To be noted: S. cerevisiae cln2 rad14 strain, active compounds read high. The method in brief:
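Each compound was tested on cln2 rad14 yeast. Inhibition of growth was calculated against vehicle-exposed controls.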

The nature of test [5]: NCI Yeast Anticancer Drug Screen. Data for the bub3 strain (AID 167). The following applies: S. cerevisiae bub3 mutant strain, active compounds read high. The method in brief:
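Whole-cell yeast assay. The mutant strain was incubated with compounds, and growth inhibition was determined by comparison with vehicle-treated cells.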

Test [6] is described as follows: NCI Yeast Anticancer Drug Screen. Data for the mlh1 rad18 strain (AID 175). The following applies: S. cerevisiae mlh1 rad18 strain growth inhibition, active compounds read high. The method in brief:
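Vehicle-treated cultures served as the reference for growth inhibition in a yeast strain carrying DNA damage repair alterations exposed to each compound.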

The mark [7] stands for this setting: at 5.0 µM (retest, dose inferred, filed as 0.5).
The mark [8] stands for this setting: at 50.0 µM (retest, dose inferred, filed as 5.0).

Results on eight molecules are retold here after PubChem BioAssay (NCI).

Compounds without any hit were thinned out: in the full panel of roughly 79,000, 15% have a hit. Unmarked numbers belong to inactive results. Calls of active or inactive are those of the source. No stated cut-off is given here; in the data, active means growth inhibition above about 70%; inactive means the rest.

Take `[Au+].c1c[n-]cn1.c1ccc([PH+](c2ccccc2)c2ccccc2)cc1`: the growth inhibition in test [1] (setting [7]) is 99% (active); in test [1] (setting [8]) it was 98% (active); in test [1] (at 50.0 µM) it was 97.9% (active); in test [2] (setting [7]), 99% (active); in test [2] (setting [8]), 98% (active); in test [2] (at 50.0 µM), 98% (active). Further, the growth inhibition in test [3] (setting [7]) was 99% (active); in test [3] (setting [8]) it was 98% (active); in test [3] (at 50.0 µM), 96.2% (active); in test [4] (setting [7]), 98% (active); in test [4] (setting [8]), 97% (active); in test [4] (at 50.0 µM), 93.6% (active). In addition, the growth inhibition was 98% (active) in test [5] (setting [7]); 98% (active) in test [5] (setting [8]); 97.2% (active) in test [5] (at 50.0 µM); 99% (active) in test [6] (setting [7]); 98% (active) in test [6] (setting [8]); 97.7% (active) in test [6] (at 50.0 µM).
Consider `CCC1(O)C(=O)OCc2c1cc1n(c2=O)Cc2cc3cc([N+](=O)[O-])ccc3nc2-1` (centres undefined), for which the growth inhibition in test [1] (setting [7]) is 76% (active); in test [1] (setting [8]), 95% (active); in test [1] (at 50.0 µM), 77.9% (active); in test [2] (setting [7]), 10%; in test [2] (setting [8]), 46%; in test [2] (at 50.0 µM) it was 43.4%. The growth inhibition in test [3] (setting [7]) is 21%; in test [3] (setting [8]) it was 33%; in test [3] (at 50.0 µM), 24.9%; in test [4] (setting [7]), 14%; in test [4] (setting [8]), 8%; in test [4] (at 50.0 µM), -2.9%. Moreover, the growth inhibition in test [5] (setting [7]) was 13%; in test [5] (setting [8]) it was 10%; in test [5] (at 50.0 µM), -21.3%; in test [6] (setting [7]), 10%; in test [6] (setting [8]), 32%; in test [6] (at 50.0 µM), 59.5%.
On to `Cc1ccc(C#CCN2CCCCC2)cn1`, for which the growth inhibition in test [1] (setting [7]) is -142%; in test [1] (setting [8]), -82%; in test [1] (at 50.0 µM), 4.45%; in test [2] (setting [7]) it was -77%; in test [2] (setting [8]) it was -47%; in test [2] (at 50.0 µM) it was 11.1%. In addition, the growth inhibition is -64% in test [3] (setting [7]); -22% in test [3] (setting [8]); 22.8% in test [3] (at 50.0 µM); -60% in test [4] (setting [7]); -46% in test [4] (setting [8]); 69.2% in test [4] (at 50.0 µM). For the same molecule, the growth inhibition in test [5] (setting [7]) was -66%; in test [5] (setting [8]) it was -54%; in test [5] (at 50.0 µM) it was -0.5%; in test [6] (setting [7]) it was -138%; in test [6] (setting [8]) it was -87%; in test [6] (at 50.0 µM) it was 11.7%.
As to `[Cl][Hg][Cl].c1ccc(CSc2ccccc2)cc1`, the growth inhibition is 99% (active) in test [1] (setting [7]); 99% (active) in test [1] (setting [8]); 99% (active) in test [1] (at 50.0 µM); 100% (active) in test [2] (setting [7]); 100% (active) in test [2] (setting [8]); 99.7% (active) in test [2] (at 50.0 µM). Besides, the growth inhibition in test [3] (setting [7]) is 100% (active); in test [3] (setting [8]), 99% (active); in test [3] (at 50.0 µM) it was 99.3% (active); in test [4] (setting [7]), 99% (active); in test [4] (setting [8]), 99% (active); in test [4] (at 50.0 µM) it was 99.4% (active). The growth inhibition was 99% (active) in test [5] (setting [7]); 99% (active) in test [5] (setting [8]); 99.2% (active) in test [5] (at 50.0 µM); 99% (active) in test [6] (setting [7]); 99% (active) in test [6] (setting [8]); 99.5% (active) in test [6] (at 50.0 µM).
Regarding `CC(C)CCC[C@@H](C)[C@H]1CC[C@H]2[C@@H]3CC[C@H]4C[C@H](NCCCl)CC[C@]4(C)[C@H]3CC[C@]12C`, the growth inhibition in test [1] (setting [7]) is 28%; in test [1] (setting [8]), 36%; in test [1] (at 50.0 µM), 52%; in test [2] (setting [7]), 15%; in test [2] (setting [8]) it was 26%; in test [2] (at 50.0 µM), 43.6%. For the same molecule, the growth inhibition is 40% in test [3] (setting [7]); 68% in test [3] (setting [8]); 49.1% in test [3] (at 50.0 µM); 28% in test [4] (setting [7]); 7% in test [4] (setting [8]); 51% in test [4] (at 50.0 µM). The growth inhibition is 45% in test [5] (setting [7]); 49% in test [5] (setting [8]); 42.2% in test [5] (at 50.0 µM); 22% in test [6] (setting [7]); 27% in test [6] (setting [8]); 55% in test [6] (at 50.0 µM).
Turning to `CS/C([S-])=N/N=C(C)C.CS/C([S-])=N/N=C(C)C.[Ni+2]`, the growth inhibition in test [1] (setting [7]) is 34%; in test [1] (setting [8]), 94% (active); in test [1] (at 50.0 µM), 93.8% (active); in test [2] (setting [7]), 19%; in test [2] (setting [8]), 96% (active); in test [2] (at 50.0 µM), 57%. Also, the growth inhibition was 28% in test [3] (setting [7]); 97% (active) in test [3] (setting [8]); 83.7% (active) in test [3] (at 50.0 µM); 11% in test [4] (setting [7]); 89% (active) in test [4] (setting [8]); -13.8% in test [4] (at 50.0 µM). The growth inhibition in test [5] (setting [7]) was 72% (active); in test [5] (setting [8]), 96% (active); in test [5] (at 50.0 µM), 79.8% (active); in test [6] (setting [7]), 72% (active); in test [6] (setting [8]) it was 97% (active); in test [6] (at 50.0 µM), 74.8% (active).
In the case of `CCCCCCC[CH2][Sn]([F])([F])[CH2]CCCCCCC`, the growth inhibition is 3% in test [1] (setting [7]); -7% in test [1] (setting [8]); 41% in test [1] (at 50.0 µM); 12% in test [2] (setting [7]); 4% in test [2] (setting [8]); 46.5% in test [2] (at 50.0 µM). The growth inhibition in test [3] (setting [7]) is -1%; in test [3] (setting [8]) it was -2%; in test [3] (at 50.0 µM), 7.45%; in test [4] (setting [7]) it was -1%; in test [4] (setting [8]) it was -5%; in test [4] (at 50.0 µM), 19.9%. For the same molecule, the growth inhibition in test [5] (setting [7]) was 4%; in test [5] (setting [8]) it was -1%; in test [5] (at 50.0 µM) it was -5.1%; in test [6] (setting [7]), 4%; in test [6] (setting [8]), -15%; in test [6] (at 50.0 µM), 40.2%.
Consider `O=[As]c1ccc(Cl)cc1Cl` (centres undefined), for which the growth inhibition is 100% (active) in test [1] (setting [7]); 99% (active) in test [1] (setting [8]); 99.7% (active) in test [1] (at 50.0 µM); 100% (active) in test [2] (setting [7]); 100% (active) in test [2] (setting [8]); 99.7% (active) in test [2] (at 50.0 µM). Besides, the growth inhibition in test [3] (setting [7]) is 99% (active); in test [3] (setting [8]), 100% (active); in test [3] (at 50.0 µM), 99.7% (active); in test [4] (setting [7]), 100% (active); in test [4] (setting [8]), 99% (active); in test [4] (at 50.0 µM) it was 99.3% (active). Moreover, the growth inhibition in test [5] (setting [7]) was 99% (active); in test [5] (setting [8]), 100% (active); in test [5] (at 50.0 µM), 99.2% (active); in test [6] (setting [7]), 100% (active); in test [6] (setting [8]), 99% (active); in test [6] (at 50.0 µM) it was 99.3% (active).
